In all, about 310,000 compounds went through this assay and about 14,000 (4.5%) showed an effect of 50% or more. Effects have a minus sign here. What follows is part of a selection rich in strong results, with near analogues and random picks from the rest.
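Further: peak tail current of the secondary pulse compared with the same well before compound.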

human ether-à-go-go-related gene (hERG) potassium channel, sequence (Q12809 whole entry, looked up): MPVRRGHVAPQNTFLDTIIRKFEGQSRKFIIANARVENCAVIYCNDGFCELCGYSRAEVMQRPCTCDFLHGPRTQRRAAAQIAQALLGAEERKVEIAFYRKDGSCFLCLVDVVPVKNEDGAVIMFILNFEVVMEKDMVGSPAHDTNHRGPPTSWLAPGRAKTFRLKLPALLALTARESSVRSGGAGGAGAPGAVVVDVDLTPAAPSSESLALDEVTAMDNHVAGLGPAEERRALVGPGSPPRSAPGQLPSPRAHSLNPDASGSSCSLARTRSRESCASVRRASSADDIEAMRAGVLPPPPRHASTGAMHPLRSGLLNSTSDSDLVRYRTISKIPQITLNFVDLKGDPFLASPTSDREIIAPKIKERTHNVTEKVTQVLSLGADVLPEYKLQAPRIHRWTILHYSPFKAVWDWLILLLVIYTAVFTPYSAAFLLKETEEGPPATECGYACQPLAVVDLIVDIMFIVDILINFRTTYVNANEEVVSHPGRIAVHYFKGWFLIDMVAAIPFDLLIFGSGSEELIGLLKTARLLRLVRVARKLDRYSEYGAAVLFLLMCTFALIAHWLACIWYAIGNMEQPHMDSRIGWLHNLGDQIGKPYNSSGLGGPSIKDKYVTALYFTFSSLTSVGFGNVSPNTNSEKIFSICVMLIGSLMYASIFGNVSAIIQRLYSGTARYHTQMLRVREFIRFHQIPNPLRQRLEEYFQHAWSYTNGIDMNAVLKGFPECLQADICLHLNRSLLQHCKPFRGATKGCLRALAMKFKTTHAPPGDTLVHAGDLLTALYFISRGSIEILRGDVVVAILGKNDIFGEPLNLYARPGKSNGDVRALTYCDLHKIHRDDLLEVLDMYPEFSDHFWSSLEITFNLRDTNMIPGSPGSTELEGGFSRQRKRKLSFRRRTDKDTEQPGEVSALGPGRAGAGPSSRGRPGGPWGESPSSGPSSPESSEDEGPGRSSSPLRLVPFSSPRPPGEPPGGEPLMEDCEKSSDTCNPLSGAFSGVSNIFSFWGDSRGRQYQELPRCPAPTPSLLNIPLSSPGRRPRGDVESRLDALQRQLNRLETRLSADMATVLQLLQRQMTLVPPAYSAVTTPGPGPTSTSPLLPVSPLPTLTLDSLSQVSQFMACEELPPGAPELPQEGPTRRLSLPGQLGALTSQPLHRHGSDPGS

The test has as its target human ether-à-go-go-related gene (hERG) potassium channel (human, UniProt Q12809). Put plainly: primary screen, population patch clamp on CHO cells stably expressing hERG; higher = less effect of the substance.
Turning to `OCCNCC(O)Cn1c2ccccc2c2ccccc21` (stereo not shown), the “hERG current change (%, negative = inhibition) at 10uM” value is 10.2%.
The figure for `Cc1ccc(/C=C/C(=O)c2ccccc(=O)c2O)cc1C` is -24.6%; for `FC(F)(F)c1ccc(N2CCN(c3cc(-c4ccccc4)nc4ncnn34)CC2)nc1` it is -65.1%; for `Cc1cccc(N/C(=N/S(=O)(=O)c2ccccc2)c2ccccc2)n1` it is -24.9%.
Turning to `Cc1cc(C)cc(N(CC(=O)NCC2CCCO2)C(=O)CCC(=O)Nc2nccs2)c1` (stereo not shown), the “hERG current change (%, negative = inhibition) at 10uM” value came out at 12.8%.
Under `COC(=O)/C(=C\c1cc(OC)c(OC)c(OC)c1)c1nc2ccccc2[nH]1.Cl` stands 19%; under `C/C=C/c1ccc(OCC(=O)O)c(OC)c1`, 12.4%; under `CCc1nnc(NC(=O)c2sc3nc4cc(C)ccc4cc3c2N)s1`, 13%.
Under `Cc1ccc2c(c1)nc(NCCCO)n2C` stands -3.54%; under `O=C(c1c(F)cccc1F)N1CCCC(c2nc(-c3ccc(F)cc3)no2)C1` (stereo not shown), -6.69%.
Under `CSCC(=O)N1CCC(n2nccc2NC(=O)CCc2ccccc2)CC1` stands 12.1%; under `Cc1cccc(OCC(=O)N=Nc2c(O)[nH]c3ccc([N+](=O)[O-])cc23)c1`, -2.59%.
As to `N/C(=N\OC(=O)c1ccc2ccccc2c1)c1cccc([N+](=O)[O-])c1`, the “hERG current change (%, negative = inhibition) at 10uM” value is reported as 5.05%.
Under `Cc1ccc(CNC(=O)c2cc(-c3ccccc3)nn2CC2CC(c3cccnc3)=NO2)cc1` (stereo not shown) stands -69.7%; under `O=C(C1=C[C@@H](c2ccc3c(c2)OCO3)C[C@@H](OCCCCO)O1)N1CCN(Cc2ccc3c(c2)OCO3)CC1`, -65.9%.
For `O=C(NCc1ccco1)c1noc2c1CCCC2`, the “hERG current change (%, negative = inhibition) at 10uM” value is listed as -3.59%.
Under `Cc1cc(C)c(OCC(O)CN2CCN(c3ccccn3)CC2)c(C)c1.Cl` (stereo not shown) stands -58.3%; under `CC(/C=N/NC(=O)c1ccncc1)=C\c1ccccc1`, 9.78%.
Under `COCCCNC(=S)N1CCN(c2ccc([N+](=O)[O-])cc2)CC1` stands -68%; under `O=C(C1CCCN(S(=O)(=O)c2cc(Cl)ccc2Cl)C1)N1CCOCC1` (stereo not shown), -33.2%.
Under `O=C(c1ccc(Cl)c(Cl)c1)N1CCC(=O)N(C(CO)Cc2ccccc2)CC1` (stereo not shown) stands 5.42%; under `CCCC12CN3CCN(CC(C3)/C1=N\NC(=O)c1ccc(C(C)(C)C)cc1)C2`, -14.4%; under `O=C(NCc1ccc(F)cc1)C(C(=O)NCc1ccc(F)cc1)c1ncc(C(F)(F)F)cc1Cl`, 1.56%.
Turning to `COc1ccc(CCNc2ncnc3c2nnn3Cc2ccccc2)cc1`, the “hERG current change (%, negative = inhibition) at 10uM” value came out at 13%.
The figure for `COc1ccc(S(=O)(=O)NCc2ccccn2)cc1NC(=O)c1ccc(Cl)cc1` is -68.8%; for `Cc1cc(C)c2nc(NC(=O)c3ccc4c(=O)n5c(nc4c3)CCCCC5)sc2c1` it is 13.9%; for `Cc1c(C(=O)Nc2nnc(C(F)(F)F)s2)oc2ccccc12` it is 13.1%.
The figure for `COc1ccc(NS(=O)(=O)c2ccc(C)c(C(=O)NC3CCN(Cc4ccccc4)CC3)c2)cc1` is -51.1%; for `CNC(=O)CN(c1cc(C)ccc1OC)S(=O)(=O)c1ccc(C)cc1` it is -0.703%; for `CC(=O)Nc1ccc(S(=O)(=O)N2CCN(Cc3ccncc3)CC2)cc1` it is -8.67%.
Under `O=C(NCc1ccc(Cl)cc1)C1CCCN(c2cnccn2)C1` (stereo not shown) stands -66.5%; under `COc1ccccc1NCCC(=O)OCC(=O)NC1CCCC(C)C1C` (stereo not shown), 9.37%.
Take `CC(=O)N1CC(C)Sc2ccc(S(=O)(=O)NCCc3cccc(C)c3)cc21` (stereo not shown): the “hERG current change (%, negative = inhibition) at 10uM” value is on record as 0.141%.
Under `Cc1ccc(N2CCN(CCc3nc4cc(NC(=O)c5ccco5)ccc4n3C)CC2)cc1` stands -70.7%; under `CCOC(=O)C1=C(O)CSC1=Nc1ccc(C)cc1`, -4.86%.
The figure for `Cc1ccc(CNc2ccc3c(c2)ncn3C)cc1` is -33.8%; for `COc1ccccc1N(CC(=O)NC1CCCC1)C(=O)CCC(=O)Nc1ccccn1` it is 6.68%.
For `CCCCn1cnc2cc(NCc3cccc(OC)c3O)ccc21`, the “hERG current change (%, negative = inhibition) at 10uM” value is reported as -51.2%.
Under `O=C(CSc1nc2ccccc2c(=O)n1CC1CCCO1)NCCc1ccccc1` (stereo not shown) stands 7.48%; under `CN(CCCC(=O)NC1CC(C)(C)NC(C)(C)C1)S(=O)(=O)c1ccc([N+](=O)[O-])cc1`, 12.5%.
As to `C#CCOCCOCCOCCNc1nc(N2CCN(C(=O)[C@H]([C@@H](C)CC)n3cc(CCCC[NH3+])nn3)CC2)nc(N2CCN(C(=O)[C@H](CCCC[NH3+])n3cc(CC(C)O)nn3)CC2)n1.[Cl-]` (stereo partly shown), the “hERG current change (%, negative = inhibition) at 10uM” value is reported as 14.3%.
The figure for `COC(=O)CCC(=O)N1CCCC(N2CCN(c3cccc(C(F)(F)F)c3)CC2)C1` (stereo not shown) is -35.8%.
Under `O=C(c1ccccn1)N1CCCC(N2CCN(c3cccc(C(F)(F)F)c3)CC2)C1` (stereo not shown) stands -28.8%.
Take `COc1cccc2c1OCC(C(=O)Nc1nccs1)=C2`: the “hERG current change (%, negative = inhibition) at 10uM” value came to -0.366%.
Take `CC(C)N1CCN(Cc2ccccc2-c2ccco2)CC1CCO` (stereo not shown): the “hERG current change (%, negative = inhibition) at 10uM” value is -35.3%.
Under `CSCC[C@H](NC(=O)NCc1cccs1)C(=O)O` stands -10.4%.
Under `Cc1ccc(-c2nnc(Nc3ccccc3)c3ccccc23)cc1S(=O)(=O)NCC1CCCO1` (stereo not shown) stands -40.5%; under `Cl.Fc1ccc(OCCCCN2CCOCC2)cc1`, -4.81%.
Under `COc1ccccc1N1CCN(C(=O)CCc2nnc3ccc(N4CCC(C)CC4)nn23)CC1` stands -33.5%.
As for `Cc1cc(C(=O)N2CCC(Cc3ccccc3)CC2)ccc1[N+](=O)[O-]`, the “hERG current change (%, negative = inhibition) at 10uM” value was -38.5%.
Under `O=C(Cn1cccc1)N1CCN(C(c2ccccc2)c2ccccc2)CC1` stands -3.68%; under `COc1ccc(S(=O)(=O)N2CCCCCC2)cc1NC(=O)c1ccccc1F`, 3.54%; under `Cn1ccnc1SCC(=O)c1cc2ccccc2o1`, 4.65%.
Regarding `CCOC(=O)N1CCC(N2C(=O)c3ccccc3C2Nc2ccc3c(C)cc(=O)oc3c2)CC1` (stereo not shown), the “hERG current change (%, negative = inhibition) at 10uM” value is given as -63.8%.
The figure for `CSc1ccccc1NC(=O)CN1CCCCC1C` (stereo not shown) is 0.324%.

The values above are taken from article PMC4336329 (PLoS ONE, 2015).
